Records with an inconclusive call do not appear. Values without a mark were called inactive. Active and inactive are the calls of the source. The call rests on the fitted dose curve; in most records, active means well fitted cell-killing curve with a large enough effect in the repeat runs; inconclusive means weak or mixed curves, or effect the other way; inactive means flat fitted curve, though single readings scatter.
Assay: qHTS RealTime-Glo MT Cell Viability Assay in HEK293 cells - 16 hour (AID 1224872); further: nearly all actives have a fitted effect of over 50% in size; on activity change, negative = cytotoxicity: top concentration of the series differs between compounds
Conditions: RealTime-Glo luminescence; series mostly up to 76.8 µM; activity change, negative = cytotoxicity: at the top concentration
Description: National Center for Advancing Translational Sciences [NCATS]
NIH Chemical Genomics Center [NCGC]
U.S. Environmental Protection Agency [EPA]
National Institutes of Environmental Health Sciences [NIEHS]
National Toxicology Program [NTP]
U.S. Food and Drug Administration [FDA]
Measure of cell viability is critical in the cell-base assay. Analysis of cell viability is necessary for the characterization of cell responses to cytotoxic drugs and environmental stress. A RealTime-Glo MT Cell Viability Assay to monitor cell viability in real time of continues cell culture during 40 hours of compound treatment was used to screen Tox21 10K library compounds in Hek293 cells. The RealTime-Glo MT Cell Viability Assay is a nonlytic, homogeneous, bioluminescent method to measure cell viability in real time using a simple, plate-based method. The assay involves adding NanoLuc luciferase and a cell-permeant prosubstrate to cells in culture. Viable cells reduce the proprietary prosubstrate to generate a substrate for NanoLuc luciferase. This substrate diffuses from cells into the surrounding culture medium, where it is rapidly used by the NanoLuc Enzyme to produce a luminescent signal. The signal correlates with the number of viable cells, making the assay well suited for cytotoxicity studies.
Tox21 Assay Protocol Summary:
The mixture of Hek293 cell suspension and reagents were dispensed at 600cells/6 ul/well in 1536-well tissue culture treated black solid bottom plates using a Multidrop dispenser. After the assay plates were incubated at a 37 C/5% CO2 incubator for 5 hours, 23 nL of compounds dissolved in DMSO, positive and negative controls was transferred to the assay plate by a pintool work station. The plates were incubated at 37 C for 40 hours. The luminescence intensity were measured at 0h, 8h, 16h, 24h, 32h and 40h time points using ViewLux plate reader during compound treatment.
On the % scale 0 is the no-effect control and ±100 the full control effect; potency means the concentration at half of the fitted maximal effect.

| Compound | activity change, negative = cytotoxicity | Potency |
| --- | --- | --- |
| OC/C(Br)=C(\Br)CO | -2.2% | – |
| C[N+](C)(C)CCOC(N)=O | 3.45% [at 35.3 µM] | – |
| CCOC(=O)C(C)Oc1ccc(Oc2nc3ccc(Cl)cc3o2)cc1 (stereo not given) | – | 21.9 µM (active) |
| C=CC(C)(C)CC(=O)OC | – | 1.38 µM (active) |
| CNCCCC1c2ccccc2C=Cc2ccccc21 | -25.3% [at 35.3 µM] | – |
| N#C[C@@H]1C[C@@H]2C[C@@H]2N1C(=O)[C@@H](N)C12CC3CC(CC(O)(C3)C1)C2 | 11.8% [at 35.3 µM] | – |
| CC(C)CCCCCOC(=O)CCCCC(=O)OCCCCCC(C)C | 10.2% | – |
| C=CC(=O)NCOCC(C)C | -9.41% | – |
| CC1(C)C2=CCCC(C)(C)[C@]23CC[C@H]1C3 | -9.19% | – |
| CCn1nc(C)c2c1C(=O)NCC(c1ccc(O)cc1)=N2 | 2.23% | – |
| O=C(OCCOCCO)c1ccccc1Nc1cccc(C(F)(F)F)c1 | -22.5% [at 35.3 µM] | – |
| CC1CC(O)CC(C)(C)C1 (stereo not given) | 7.9% | – |
| CN(C)CCOC1=Cc2ccccc2Sc2ccc(Cl)cc21 | -10.9% [at 35.3 µM] | – |
| ON(Cc1ccccc1)Cc1ccccc1 | -6.95% | – |
| CCCCN(CCCC)CCCOC(=O)c1ccc(N)cc1 | -21.6% [at 35.3 µM] | – |
| CCC1(C)CC(=O)NC1=O (stereo not given) | 1.11% [at 35.3 µM] | – |
| Cc1nccn1-c1ccc(Sc2cccc(C3(C(N)=O)CCOCC3)c2)cc1 | – | 1.38 µM (active) |
| CN(C(=O)C(Cl)Cl)c1ccc(OC(=O)c2ccco2)cc1 | -11.2% [at 35.3 µM] | – |
| Cc1cc(S(=O)(=O)O)ccc1N=Nc1c(O)ccc2ccccc12 | -17.3% | – |
| COc1cc2ncnc(Nc3ccc(F)c(Cl)c3)c2cc1OCCCN1CCOCC1 | – | 9.52 µM (active) |

| Compound | activity change, negative = cytotoxicity | Potency |
| --- | --- | --- |
| CCCc1c(OCCCOc2ccc(OCC(=O)O)cc2)ccc(C(C)=O)c1O | -7.95% | – |
| NC(=O)Cn1c(=O)cc(CCN2CCN(c3nccc4sccc34)CC2)c2ccc(F)cc21 | – | 49 µM (active) |
| CC(=O)CC(c1ccc([N+](=O)[O-])cc1)c1c(O)c2ccccc2oc1=O (stereo not given) | -0.943% [at 35.3 µM] | – |
| COc1cc2[nH]c(=O)[nH]c(=O)c2cc1OC | 3.03% [at 35.3 µM] | – |
| CO[C@@]12[C@H](COC(N)=O)C3=C(C(=O)C(C)=C(N)C3=O)N1C[C@@H]1N[C@@H]12 | -29.3% [at 35.3 µM] | – |
| CCC(C(=O)OCCOCCN(CC)CC)c1ccccc1 (stereo not given) | 1.93% [at 35.3 µM] | – |
| C=CC(C)(O)CCCC(C)CCCC(C)CCCC(C)C (stereo not given) | 0.963% | – |
| NC(=O)N(O)[C@@H]1COc2cc(OCc3ccccc3)ccc21 | -19.9% | – |
| O=C(CCCCCCCCC#CI)Oc1ccccc1 | -8.19% [at 35.3 µM] | – |
| CC(=O)Nc1ccc(N)cc1 | 4.45% | – |
| Brc1cc(-c2ccc(Br)c(Br)c2Br)cc(Br)c1Br | 1.06% [at 35.3 µM] | – |
| CCOC(=O)c1ccccc1C | 8.85% | – |
| [O]=[Bi] | 3.35% [at 6.97 µM] | – |
| CO[C@H]1O[C@H](CO)[C@@H](O)[C@H](O)[C@H]1O | 10.5% | – |
| C[N+]1(C)CCC(=C(c2ccccc2)c2ccccc2)CC1 | 5.95% [at 35.3 µM] | – |
| COc1ccc(C(=O)c2cccc(O)c2)c(OC)c1 | -17.3% | – |
| CCCCCCOC(=O)CCCCCCCC(=O)OCCCCCC | 4.22% | – |
| Cc1nc2ccccc2s1 | -1.59% | – |
| CCCCCCOC(=O)C(C)C | 2.5% | – |
| CCC(C)(C)C1CCC(O)CC1 (stereo not given) | -4.55% | – |

From PubChem BioAssay (Tox21)
